From PubChem BioAssay (NCI)
This is part of a sample that, as a whole, favours compounds with a hit. Of some 83,000 tested, about 20% had one in any assay.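 Percent growth is the endpoint: 0 to 100 indicates growth inhibition (40 means 60% inhibition), 0 means no net growth, and negative values indicate cell death.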 The source made the active and inactive calls. The calls were made as follows: active = growth percent below 10; inactive = the rest.

Key:
Assay in all cases: NCI-60 one-dose screen, 48 h (100 = growth as untreated, 0 = no growth, -100 = all killed)
Conditions in all cases: 10 µM unless noted
[1] = system: DU-145 prostate
[2] = system: K-562 leukemia
[3] = system: MALME-3M melanoma
[4] = system: MDA-MB-231 breast
[5] = system: RXF 393 renal
[6] = system: SF-268 CNS
[7] = system: SF-295 CNS
[8] = system: SF-539 CNS
[9] = system: UACC-257 melanoma
[10] = system: M14 melanoma
[11] = system: HCT-15 colon
[12] = system: HT29 colon
[13] = system: SNB-75 CNS
[14] = system: SNB-19 CNS
[15] = system: U251 CNS
[16] = system: PC-3 prostate
[17] = system: SK-MEL-5 melanoma
[18] = system: UACC-62 melanoma
[19] = system: LOX IMVI melanoma
[20] = system: SK-MEL-28 melanoma

Measured: growth

Nc1cc(-c2ccc(Cl)cc2)nn1-c1nc(-c2ccc(Br)cc2)cs1
inactive: [1] 108% | [2] 105% | [3] 86.7% | [4] 97.3% | [5] 103% | [6] 106% | [7] 96.6% | [8] 97.9% | [9] 92.1% | [10] 96.1% | [11] 98.3% | [12] 92% | [13] 89.4% | [14] 91.4% | [15] 95.2% | [16] 91.5% | [17] 100% | [18] 91.1% | [19] 102% | [20] 95.3%

O=C1OCC2=C1C(c1cccc(F)c1)c1cc3c(cc1N2CCO)CCC3 (stereo unspecified)
active: [1] 2.44% | [2] 9.4% | [7] -6.45% | [8] -28.9% | [10] 7.72% | [11] 7.86% | [12] 5%
inactive: [3] 50.9% | [4] 26.9% | [5] 32.3% | [6] 23.3% | [9] 90.1% | [13] 29.6% | [14] 23.9% | [15] 14.3% | [16] 24.2% | [18] 42% | [19] 16.2% | [20] 54.7%

CCOC(=O)CC1CSC(N/N=C(/C)c2cccc(C(F)(F)F)c2)=N1 (stereo unspecified)
inactive: [1] 102% | [2] 80.6% | [3] 95.3% | [4] 94.4% | [5] 109% | [6] 100% | [7] 93.5% | [8] 103% | [9] 87.9% | [10] 101% | [11] 93.8% | [12] 94.3% | [13] 98.3% | [14] 106% | [15] 98.4% | [16] 97.8% | [18] 97.1% | [19] 104% | [20] 107%

COc1cc2c(c(OC)c1OC)CCC(c1cccc(C(=O)Nc3ccccc3Br)c1)O2 (stereo unspecified)
inactive: [1] 86.7% | [2] 71.5% | [3] 89.6% | [4] 83.3% | [5] 91.8% | [6] 87.1% | [7] 94.9% | [8] 83.1% | [9] 90.7% | [10] 67.4% | [11] 92% | [12] 82.4% | [13] 65.8% | [14] 90.1% | [15] 90.7% | [16] 76.1% | [17] 86.3% | [18] 66.2% | [19] 90.2% | [20] 94.6%

COc1cccc2cc(N(C)c3nc(C)nc4c3CCC4)ccc12
active: [1] 5.3% | [8] -0.597% | [10] 6.91% | [11] 8.06% | [12] 2.44% | [15] 5.05% | [16] 9.9%
inactive: [2] 10.4% | [3] 57.4% | [4] 24.8% | [5] 44% | [6] 25.9% | [7] 15.3% | [9] 59.1% | [13] 30.5% | [14] 30.4% | [18] 20.3% | [19] 19.3% | [20] 70.7%

CCOC(=O)/C(=C/c1ccc([N+](=O)[O-])cc1)C(=O)c1ccccc1
active: [2] 4.82% | [5] -11.1% | [8] -24.9% | [11] -15.2% | [12] -23.7% | [16] 5.94% | [19] -68.2% | [20] -29.4%
inactive: [1] 65.3% | [3] 32.4% | [4] 20.1% | [6] 24.5% | [7] 81.6% | [9] 45.4% | [10] 32.4% | [13] 47% | [14] 51.5% | [15] 26% | [17] 62.4% | [18] 19.7%

CNC(=O)c1cc(Oc2cccc3nc(NC(=O)Nc4ccc(F)cc4F)ccc23)ccn1
active: [3] -21.2% | [5] 1.54% | [8] -18.9% | [13] -64.4%
inactive: [1] 30% | [2] 42% | [4] 60.1% | [6] 48.1% | [7] 55.6% | [9] 56.3% | [10] 19.3% | [11] 18.1% | [12] 35.9% | [14] 54.8% | [15] 14.9% | [16] 38.5% | [18] 52.5% | [19] 19.8% | [20] 30.8%

CC(C)(C)c1ccc(C(=O)Nc2sc3c(c2C#N)CCC(=O)C3)cc1
inactive: [1] 64.2% | [6] 22.4% | [7] 10.3% | [9] 19.8% | [14] 14.1% | [15] 16.4% | [19] 10.5% | [20] 28.8%
active: [2] 9.48% | [3] -18.6% | [4] -5.45% | [5] -29.9% | [8] -35.6% | [10] 8.73% | [11] -18.5% | [12] 5% | [13] -6.69% | [16] 8.36% | [18] 9.35%

N=C(N)c1ccc(-c2ccc(-c3ccc(Cl)cc3Cl)s2)nc1
active: [2] -1.71% | [11] -15.2% | [12] 4.27% | [15] -10.6% | [19] -67.9%
inactive: [1] 28.7% | [3] 100% | [4] 74.3% | [5] 79.8% | [6] 89.8% | [7] 58.4% | [8] 83.5% | [9] 101% | [10] 74.7% | [13] 92.4% | [14] 56.3% | [16] 73.2% | [17] 97.7% | [18] 103% | [20] 116%

CCN(CC)c1ccc(/C=N/NC(=O)c2ccccc2Nc2ccnc(C(F)(F)F)c2)c(O)c1
active: [8] -11.1% | [10] -17.4% | [19] 5.58%
inactive: [1] 20.7% | [2] 62.9% | [3] 45.3% | [4] 56.8% | [5] 51.4% | [6] 14.5% | [7] 24.1% | [9] 19.2% | [11] 32.6% | [12] 37.7% | [13] 43.8% | [14] 20.1% | [15] 14.8% | [16] 36% | [18] 19.4% | [20] 47.9%

N#CC1=C(N)Oc2c(ccc3ccccc23)C1c1cc2ccccc2n2nnnc12 (stereo unspecified)
inactive: [1] 19.5% | [3] 53.4% | [4] 32.9% | [5] 11.4% | [6] 26.3% | [7] 10.7% | [9] 47.4% | [10] 12.7% | [11] 11.8% | [14] 26.2% | [15] 18.7% | [16] 10.1% | [18] 25.4% | [19] 24.5% | [20] 39.3%
active: [2] 4.13% | [8] -8.31% | [12] 8.73% | [13] 8.82%

COC(=O)c1cc(-c2cc(OC)c(OC)c(OC)c2)[nH]c1N/N=C/c1c(Cl)cccc1Cl
active: [2] 6.67% | [3] -8.03% | [7] -41.9% | [8] -43.1% | [13] 3.41%
inactive: [1] 45.6% | [4] 23.6% | [5] 21.6% | [6] 31.7% | [9] 45.6% | [10] 58.7% | [11] 60% | [12] 32.4% | [14] 28.5% | [15] 14.1% | [16] 12% | [18] 34.8% | [19] 19.2% | [20] 30.1%

CCOc1ccc(N2C(=O)CCSC2=S)cc1
inactive: [1] 103% | [2] 111% | [3] 96% | [4] 104% | [5] 117% | [6] 104% | [7] 95.7% | [8] 94.9% | [9] 99% | [10] 102% | [11] 101% | [12] 106% | [13] 90.5% | [14] 94.7% | [15] 102% | [16] 93.3% | [18] 91.9% | [19] 96.5%

COc1ccc(C(=O)/C=C/Nc2cc(-c3ccccc3)nn2-c2ccccc2)cc1
inactive: [1] 99.7% | [2] 80.8% | [3] 100% | [4] 93.4% | [5] 85.5% | [6] 90.2% | [7] 95.2% | [8] 95.2% | [9] 90.8% | [10] 93% | [11] 88.1% | [12] 99.4% | [13] 94% | [14] 92% | [15] 93.2% | [16] 86.8% | [18] 72.2% | [19] 92.9%

Oc1cccc(-c2nc(-c3n[nH]c(=S)n3-c3ccccc3)cc3c2[nH]c2ccccc23)c1
inactive: [1] 27.7% | [2] 11.1% | [3] 44.4% | [4] 45.7% | [6] 28.6% | [9] 66.7% | [10] 24.6% | [11] 20.3% | [14] 24.2% | [15] 14% | [16] 30% | [18] 32%
active: [5] -15.7% | [7] 3.87% | [8] -15.2% | [12] 6.61% | [13] -11.5% | [19] 8.16%

Nc1ncc(-c2ccc3ncnc(N4CCc5cc(F)c(Cl)cc54)c3c2)cc1C=O
inactive: [1] 10.1% | [2] 35.5% | [4] 26.4% | [6] 18.1% | [8] 12.1% | [9] 24.6% | [10] 19% | [11] 26.5% | [12] 16.4% | [14] 37% | [15] 48.5% | [16] 20.1% | [19] 19.2% | [20] 10.2%
active: [3] -15.5% | [5] -35% | [7] 6.94% | [13] -38.3% | [17] 2.88% | [18] -17.2%
